Assay outcomes from PubChem.
Vc quorum ag-1 – induces V. cholerae light production without autoinducers; V. cholerae BH1578 lux reporter, luminescence, 6 h; activation, % at 18.7 µM; 350,000 tested, 0.16% active; AID 588436; in the data active = activation mostly above about 9.7%, no sharp cut-off
BJeLR viability – BJeLR cell viability loss | AID 1554 | inhibition, % (concentration not given with the values) | 300,000 tested, 0.17% active | BJeLR (HRASV12) viability, CellTiter-Glo ATP luminescence, 48 h; in the data active = inhibition above about 50%
SARS 3CLpro inh – SARS-CoV 3CLpro protease inhibition | P0C6X7 | recombinant SARS-CoV 3CLpro, quenched FRET peptide cleavage | inhibition, % at 6 µM | 290,000 tested, 0.14% active; in the data active = inhibition above about 12%
PfHsp40 rescue – compounds rescuing yeast from Plasmodium falciparum HSP40 toxicity; 340,000 tested, 0.68% active; S. cerevisiae expressing PfHsp40, growth rescue, ATP luminescence; growth rescue, % at 12.5 µM; in the data active = growth rescue above about 28%, passing the limit was not always enough;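 note: yeast W303a lacking pdr1 and pdr3 grown in galactose medium; growth measured after three days at 30 °C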
MazEF act – increases E. coli MazEF RNase cleavage of RNA; activation, % at 20 µM; FAM/BHQ RNA-DNA oligo cleavage fluorescence, 5 h; P0AE70; AID 504720; 350,000 tested, 0.32% active; in the data active = activation above about 50%
Target sequence (P0AE70 whole entry, looked up): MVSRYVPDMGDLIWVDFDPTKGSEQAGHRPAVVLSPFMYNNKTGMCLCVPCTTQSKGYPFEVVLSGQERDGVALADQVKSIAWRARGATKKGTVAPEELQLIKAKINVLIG
VHR inh abs – blocks human VHR1 dual specificity phosphatase | P51452 | recombinant VHR phosphatase, pNPP absorbance | inhibition, % at 13.3 µM | 290,000 tested, 0.52% active; in the data active = inhibition above about 50%
Target sequence (P51452 whole entry, looked up): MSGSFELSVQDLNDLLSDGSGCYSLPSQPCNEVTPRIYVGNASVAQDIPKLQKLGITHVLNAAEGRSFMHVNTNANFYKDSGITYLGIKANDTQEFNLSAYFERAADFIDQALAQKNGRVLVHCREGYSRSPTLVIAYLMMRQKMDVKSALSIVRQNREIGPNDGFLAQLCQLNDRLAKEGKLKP
Vc quorum ag-2 – inducers of V. cholerae quorum light production without autoinducers; shares compounds with Vc quorum ag-1; V. cholerae BH1578 lux reporter, luminescence, 6 h; activation, % at 50 µM; 620 tested, under 10 active; AID 602243; call rule not given here
HeLa 24h tox – kills HeLa cells within 24 hours; shares compounds with Vc quorum ag-1; HeLa viability, CellTiter-Glo ATP luminescence; activity change, negative = cytotoxicity, % at 35 µM; 25 tested, under 10 active; AID 624140;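 active = signal drop with fitted half-maximal concentration at or below twice the highest valid dose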
A number is an active result; n = inactive; x = no result shown; + = active, no number. Most compounds without a hit are left out; they make up all but 1.7% or so of the library.

SMILES	Vc quorum ag-1	BJeLR viability	SARS 3CLpro inh	PfHsp40 rescue	MazEF act	VHR inh abs	Vc quorum ag-2	others
CCCCc1cc2c(cc1NC(=O)CN1CCCCC1)OCCO2	n	n	n	n	n	n	n
Cc1ccsc1C(=O)NCc1ccc(Cl)cc1	n	n	x	x	n	x	x
COc1cccc(CN(C)C(=O)c2ccc(S(=O)(=O)Nc3ccccc3C)cc2)c1OC	n	x	x	x	n	x	x
O=C(CCNC(=O)c1ccc(Cl)cc1)NCC(c1ccco1)N1CCCCC1 (configuration not stated)	n	n	x	n	n	x	n
CC(C)(C)OC(=O)NCCCCCNC(=O)c1nc[nH]c1C(=O)NCc1ccc(CNC(=O)OC(C)(C)C)cc1	n	x	x	n	n	x	x
CCCC(=O)N1CCC1(C)C(=O)NS(=O)(=O)c1ccc(C)cc1 (configuration not stated)	n	x	x	x	x	x	x
O=C(Cn1nnc(-c2ccc(F)cc2)n1)Nc1cccc(S(=O)(=O)N2CCCC2)c1	n	x	x	n	n	x	x
CCCn1nnnc1NCc1ccc(N2CCCC2)cc1	+	n	n	n	n	n	x	HeLa 24h tox=n
Nc1c(N(CCC2=CCCCC2)C(=O)CCCOc2ccccc2)c(=O)[nH]c(=O)n1Cc1ccccc1	n	n	x	n	n	x	x
O=C(O)C1C2CCC(C2)C1C(=O)Nc1cc(F)ccc1F (configuration not stated)	17	n	n	n	n	n	n
COc1ccc(OCC(=O)Nc2ccccc2OC)cc1	29	n	n	n	n	n	n
CC(C)c1ccc(OCCCCN2CCCCC2)cc1	n	n	n	n	n	n	x
COc1ccccc1CN(C)C(=O)c1ccc(COc2ccccc2)cc1	n	n	n	n	n	n	x
COc1ccccc1N1CCN(C(=O)c2cc3c(s2)CCC3)CC1	n	n	n	n	n	n	n
CC(C)CNC(=O)c1ccc(-c2ccc(F)c(F)c2)c2ccoc12	n	x	x	x	x	x	x
COc1ccccc1CCC(=O)Nc1ccc(S(=O)(=O)Nc2cc(C)nc(C)n2)cc1	n	n	x	n	n	x	x
O=C(Nc1ccccc1Cl)NC1(C(=O)NCc2cccnc2)CCCCC1	n	n	n	n	n	n	x
O=C(CN1C(=O)CSC1=O)NC1CCCCC1	17	n	n	n	n	n	n
CCC(=O)c1ccc(N2CCCCCC2)c(F)c1	44	n	n	n	n	n	n
C#CCN(Cc1ccco1)C(=O)c1cc(COc2cccc3cccnc23)on1	n	x	x	x	n	x	x
CCCNC(=O)c1cc(C2CCCN(C(=O)c3cc(F)ccc3C)C2)on1 (configuration not stated)	n	x	x	x	x	x	x
COc1ccc(CNC(=O)c2cc(-n3cnnc3)ccc2Cl)cc1	25	n	n	n	n	n	n
CCOC(=O)C1=C(C)NC(=O)NC1c1ccc(-c2ccc(Cl)cc2)o1 (configuration not stated)	n	n	n	n	n	n	x
COc1ccc(C)cc1NC(=O)NNC(=O)C(C)Oc1ccc(F)cc1Cl (configuration not stated)	n	n	n	n	n	n	x
Cc1c(C(=O)NCCSCc2c(F)cccc2Cl)cnn1-c1ccc(F)cc1	n	n	n	n	n	n	x
SMILES	Vc quorum ag-1	BJeLR viability	SARS 3CLpro inh	PfHsp40 rescue	MazEF act	VHR inh abs	Vc quorum ag-2	others
CSc1ccccc1NC(=O)COc1ccc(S(=O)(=O)N2CCCC2)cc1	n	n	n	n	n	n	n
Cn1c(SCc2cnc(-c3ccccc3)s2)nnc1C1COc2ccccc2O1 (configuration not stated)	27	n	n	n	n	n	n
CCOC(=O)C1CCCN(Cc2cccc(Cl)c2)C1 (configuration not stated)	n	n	n	n	n	n	n
O=C(COC(=O)CNC(=O)c1ccco1)NCCN1C(=O)CSC1=O	n	n	n	n	n	n	n
Cc1ccc2c(Cl)cc(Cl)c(OCC(=O)N3CCCC3)c2n1	n	n	n	n	n	n	x
O=C(N/N=C/c1ccc(Cl)cc1)C1CC12CCC2 (configuration not stated)	n	n	n	n	n	n	x
Cc1noc(C)c1C(=O)OCC(=O)c1c[nH]c2ccccc12	n	n	n	n	n	n	n
O=C(NC1CCCCC1)C(=O)c1c[nH]c2ccccc12	474.3	n	n	n	n	n	n
COc1ccc(N2CCN(CC(=O)Nc3c(C)cc(C)cc3C)CC2)cc1	n	n	n	n	n	n	n
O=[N+]([O-])c1ccc(NN=Cc2cccc(O)c2)nc1	n	x	x	n	n	x	x
COc1ccc(CCN2CC(C(=O)OCC(=O)N(C)CC(=O)Nc3ccccc3Cl)CC2=O)cc1OC (configuration not stated)	n	x	x	n	n	x	x
CCN(CC(=O)Nc1ccccc1C(F)(F)F)C(=O)CN1C(=O)NC(C)(c2ccc3ccccc3c2)C1=O (configuration not stated)	21	x	x	n	n	x	n
Cc1noc(C)c1S(=O)(=O)N1CCCC(C(=O)NCCC2=CCCCC2)C1 (configuration not stated)	20.0	n	n	n	n	n	n
CN(CC(=O)NCCN1CCOCC1)S(=O)(=O)c1ccc(Cl)cc1	37	x	x	n	n	x	n
COc1ccc(Cc2nnc(Cl)c3ccccc23)cc1OC	n	n	n	n	n	n	x
CC1(C(=O)N2CCN(c3ccc([N+](=O)[O-])cc3)CC2)CC1(Cl)Cl (configuration not stated)	n	n	n	n	n	n	n
Cc1cc2nc(/C=C/c3nc4cc(C)c(C)cc4[nH]3)[nH]c2cc1C	n	n	n	n	n	n	x
O=Nc1ccc(O)c2ncccc12	n	n	n	n	n	n	x
COC(=O)c1c(-c2ccc(Br)cc2)noc1N	16.7	n	n	n	n	n	n
O=C(COc1ccccc1)NC1CCCN(Cc2ccccc2)C1 (configuration not stated)	x	x	x	x	x	x	x	HeLa 24h tox=n
COc1ccc(NS(=O)(=O)c2ccc3oc(SC(C)C(N)=O)nc3c2)cc1 (configuration not stated)	n	n	n	n	n	n	x
CCS(=O)(=O)n1nc(-c2ccccc2)cc1N	n	n	n	n	n	n	x
O=c1oc2c(CN3CCOCC3)c(O)c(Cl)cc2c2c1CCC2	31	x	n	n	x	n	n
COc1ccc(-n2c(SCc3cccnc3)nc3c(c2=O)SCC3)cc1OC	n	n	n	n	n	n	x
CC(=O)c1ccc(NC(=O)COc2ccccc2C(=O)Nc2ccccc2)cc1	140	n	n	n	n	n	n
